# Screens: PubChem, several laboratories
# Shown are actives, neighbours in structure and some others; about 2% of the full set was active somewhere.
# 697 NFkB inh = lowers PMA/ionomycin-induced NF-kB signal in 697 B cells. inhibition, % at 4 µM. 697 B-cell NF-kB luciferase reporter, 16 h. hit rate 0.33% among 330,000; in the data active means inhibition above about 35%
# Gli-Sufu antag = blocks Gli-Sufu signaling in a luciferase reporter; Sufu-KO-LIGHT fibroblasts, Gli luciferase reporter luminescence; inhibition, % at 5 µM; AID 588413; hit rate 0.74% among 340,000;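 active means inhibition above about 55%, limit read from the data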;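 further: 0% = DMSO-treated cells and 100% = wells with medium but no cells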
# COUP-TFII inh = blocks human COUP-TFII nuclear receptor. P24468. HEK293T NGFI-A luciferase reporter, luminescence. inhibition, % at 8.6 µM. hit rate 0.7% among 370,000;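 active means inhibition above a per-plate cutoff, mean inhibition of test wells between control levels plus 3 SD, cut at about 38% in these data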;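 further: cells cotransfected with COUP-TFII expression vector driving the NGFI-A reporter; 0% = median of COUP-TF2 test wells and 100% = reporter-only cells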
# GalR3 antagonist = antagonists of human GalR3; hit rate 0.44% among 360,000; AID 651719; O60755; inhibition, % at 3 µM; HEK293 GalR3-CNG cAMP membrane potential fluorescence; galR3 body fused to GalR1 C-terminus;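 active means inhibition above the screen-wide average plus 3 SD, cut at about 13% in these data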;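 further: forskolin and galanin both at EC90 stimulate the cells; cAMP rise reported by CNG channel membrane potential dye signal; 0% = forskolin plus galanin with DMSO and 100% = forskolin alone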
# Target sequence (O60755 1-299 limits assumed): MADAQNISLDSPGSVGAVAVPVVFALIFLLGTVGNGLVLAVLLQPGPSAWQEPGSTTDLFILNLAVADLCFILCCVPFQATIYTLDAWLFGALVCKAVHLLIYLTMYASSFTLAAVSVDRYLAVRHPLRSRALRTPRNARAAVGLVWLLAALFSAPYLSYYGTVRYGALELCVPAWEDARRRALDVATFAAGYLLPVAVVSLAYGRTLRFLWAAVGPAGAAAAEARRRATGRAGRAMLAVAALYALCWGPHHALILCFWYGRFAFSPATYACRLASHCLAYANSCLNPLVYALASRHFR
# Jurkat NFkB inh = lowers PMA/ionomycin-induced NF-kB signal in Jurkat cells; PMA/ionomycin-induced NF-kB luciferase reporter, luminescence; inhibition, % at 4 µM; hit rate 0.53% among 330,000; AID 435003; in the data active means inhibition above about 50%
# Gal4-VP16 ctr = VP16 inhibition counter-screen for COUP-TFII. shares compounds with COUP-TFII inh. HEK293 Gal4-VP16 luciferase reporter, luminescence. inhibition, % at 8.5 µM. hit rate 25% among 2,500. AID 687007; in the data active means inhibition above about 13%
# NR2F2 inh conf = confirmation of human COUP-TFII (NR2F2) inhibitors. HEK293 NGFI-A luciferase reporter, luminescence. AID 687008. shares compounds with COUP-TFII inh. inhibition, % at 8.5 µM. hit rate 45% among 2,500;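 active means mean inhibition over three repeats above a set limit taken from the earlier primary screen, cut at about 38% in these data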;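 further: 100% = cells given the luciferase reporter alone without the COUP-TF2 vector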
# * marks the source's active call; other numbers are inactive results; x = no result shown.
SMILES,697 NFkB inh,Gli-Sufu antag,COUP-TFII inh,GalR3 antagonist,Jurkat NFkB inh,Gal4-VP16 ctr,NR2F2 inh conf
Nc1nonc1-c1nc2ccccc2n1CC(=O)Nc1ccccc1,-4,2,25,-5,31,x,x
COC(=O)c1ccc(COc2cccc3c2CCN(Cc2cccc(C)c2)C3=O)o1,-15,28,38*,-7,23,-4,-1
CC(C)c1ccc(-n2c(-c3ccccc3)c[n+]3c2CCc2ccccc2-3)cc1,x,85*,89*,-2,x,28*,87*
CCCC[C@@H]1C(=O)N2N=Cc3cc(C)c(C)cc3[C@H]2N2N=Cc3cc(C)c(C)cc3[C@@H]12,x,x,15,x,x,x,x
COc1ccc(-c2cn3c(C)c(C(=O)N4CCN(c5ccc(F)cc5)CC4)sc3n2)cc1,-25,-10,1,x,13,x,x
COC(=O)[C@]12C[C@H](CC(=O)NCC3CCCCC3)C(=O)N(Cc3ccc(Cl)cc3Cl)C1=C[C@H](C1CCCC1)O[C@@H]2C,x,x,11,x,x,x,x
COc1ccc(C2=CCN(C)C(=O)N2c2ccc([N+](=O)[O-])cc2)cc1,x,x,-30,x,x,x,x
C(=C\c1ccccc1)/CSc1nnc(Cc2cccs2)n1-c1ccccc1,x,x,4,x,x,x,x
CCOc1ccc(OCc2cccc(C(=O)N3CCCC3)c2)cc1,-67,-68,-25,-1,7,x,x
O=C(Nc1ccc(-c2nc3ccccc3s2)cc1)c1cc(-n2cnnc2)ccc1Cl,-49,18,70*,-9,-11,-16,52*
Oc1ccc(CCNc2ncnc3ccc(Cl)cc23)cc1,-21,61*,80*,-5,38,7,64*
COc1ccc(NS(=O)(=O)c2cccc(C(=O)NN=Cc3ccc(OC)cc3OC)c2)cc1,16,-6,38*,-4,0,-7,-5
Cc1ccccc1NC(=O)CSc1nnc(-c2cc(-c3ccccc3)n[nH]2)n1N,x,x,0,x,x,x,x
COC(=O)c1ccccc1Nc1cc(C)nc2nc(C)nn12,-4,-7,-12,3,7,x,x
COc1cccc(CNc2nc3cc(-c4cnn(Cc5ccccc5)c4)sc3c(=O)n2C)c1,x,x,79*,-4,x,17*,54*
N#C[C@H](N)[C@H]1O[C@@H](n2ccc(=O)[nH]c2=O)[C@H](O)[C@@H]1O,x,x,-17,2,x,x,x
CC(C)N1CCCCC(NC(=O)c2cccc(C(F)(F)F)c2)C1=O (stereo not given),x,x,-3,x,x,x,x
COc1ccc(CCc2nnc(CCC(=O)N(C)Cc3ccnc4ccccc34)o2)cc1,-14,3,40*,-5,8,-28,17
COC(=O)c1cc(-c2cc(Cl)ccc2OC)c(=O)n2c1CCC2,x,x,12,x,x,x,x
Cc1ccccc1NC(=S)N1CCN(Cc2ccc3c(c2)OCO3)CC1,0,-3,3,-4,0,x,x
O=C(NC1CCCCN(Cc2ccc(Cl)cc2)C1=O)c1c(F)cccc1F (stereo not given),x,x,9,x,x,x,x
Cc1ccc(NC(=O)[C@H]2CC(=O)O[C@@H]2c2ccccc2)c(C)c1,x,x,-18,x,x,x,x
c1nc(NCc2ccc3c(c2)OCO3)c2cc(-c3ccoc3)ccc2n1,-5,-30,39*,6,26,-19,10
COc1ccc(OC)c(/C=N/n2c(COc3ccccc3)n[nH]c2=S)c1,-8,-2,6,9,2,x,x
CCc1ccc(N2C(=O)C[C@@](C#N)(C(=O)OC)[C@H]2c2ccccc2)cc1,x,x,-13,x,x,x,x
SMILES,697 NFkB inh,Gli-Sufu antag,COUP-TFII inh,GalR3 antagonist,Jurkat NFkB inh,Gal4-VP16 ctr,NR2F2 inh conf
C[C@H]1[C@@H](NC(=O)/C=C/c2ccccc2)CC[C@@]23CCCN2C(=O)CCC[C@@H]13,x,x,-7,x,x,x,x
CC(C)(C)c1ccc(OCCC(=O)Nc2cccc(S(=O)(=O)NC3=NCCCCC3)c2)cc1,-37,-2,40*,-3,12,-2,11
C(=N\Nc1ccc2ccccc2n1)/c1ccc2c(c1)OCCO2,-99,41,64*,-5,-72,38*,70*
CC(C)(C)c1ccc(-n2ncc3c2CCCC3NC(=O)CN2CCCC2=O)cc1 (stereo not given),-9,37,43*,-4,20,5,23
O=C(NC(=O)c1c(Cl)cccc1Cl)Nc1ccc(Oc2cccnc2)nc1,-7,-7,1,-1,-28,x,x
O=C(NCc1ccccc1)OC1CCC12CCC(c1ccccc1)CC2 (stereo not given),x,x,25,x,x,x,x
COc1cc(-c2cnc3c(NC(C)=O)cc(-c4ccc(N5CCN(C)CC5)cc4)cn23)cc(OC)c1OC,x,x,41*,-7,x,-15,9
Nc1cccc(-c2cc3ccccc3oc2=O)c1,-16,4,57*,-5,-30,8,7
CN(C)S(=O)(=O)c1cccc(NC(=O)c2ccc(COc3ccccc3)cc2)c1,-18,11,63*,8,43,2,52*
CCOC(=O)c1cccc(NS(=O)(=O)c2ccc(NC(C)=O)cc2)c1,5,16,39*,-6,21,7,22
O=S(=O)(c1ccc2c(c1)OCCO2)N1CCN(S(=O)(=O)c2c(F)cccc2F)CC1,x,x,-7,x,x,x,x
CCOC(=O)/C(=C\c1ccccc1)C(=O)c1cc(C(C)=O)c(Nc2ccccc2)s1,0,11,-3,-5,20,x,x
CCCC1CCC2(CCCN2CCOC(=S)Nc2ccccc2OC)CC1 (stereo not given),x,x,51*,x,x,2,8
COc1ccc(COC(=O)c2cc(S(=O)(=O)N3CCCCC3)ccc2N2CCOCC2)cc1,-18,28,-3,-4,8,x,x
O=Cc1cn(-c2ccccc2)nc1-c1cc2cc(O)ccc2oc1=O,6,3,-69,-4,1,x,x
Cc1csc2ncnc(N3CCN(C(=O)Nc4ccc(OC(F)(F)F)cc4)CC3)c12,-40,16,39*,-6,3,6,28
CC(=O)c1cccc(NC(=O)C2Cc3c(-c4ccccc4Oc4ccccc4)ccnc3O2)c1 (stereo not given),x,x,41*,-3,x,-7,12
Cc1cccc(Cn2cc(CN3CC(N(C)CCOC(=O)c4cc(C)cc(C)c4)CS3(=O)=O)nn2)c1 (stereo not given),x,x,25,x,x,x,x
O=C(N1CCC(C(O)(c2ccccc2)c2ccccc2)CC1)n1ncc(C(O)(c2ccccc2)c2ccccc2)n1,x,x,44*,x,x,0,11
Cc1nc(N)nc(N)c1/C=C/C(C)(C)c1ccc(Cl)cc1,x,x,47*,-11,x,28*,23
C/C(CC(C)(C)C1CCCCC1)=N\NC(N)=S,18,36,59*,-3,30,17*,64*
O=C(COc1ccc(Nc2ccccc2)cc1)Nc1ccncc1,-13,1,48*,-5,30,1,20
